The target of test [1] is T1, Mitogen-activated protein kinase kinase kinase 7 (Homo sapiens) (UniProt O43318).
T1 sequence (whole entry): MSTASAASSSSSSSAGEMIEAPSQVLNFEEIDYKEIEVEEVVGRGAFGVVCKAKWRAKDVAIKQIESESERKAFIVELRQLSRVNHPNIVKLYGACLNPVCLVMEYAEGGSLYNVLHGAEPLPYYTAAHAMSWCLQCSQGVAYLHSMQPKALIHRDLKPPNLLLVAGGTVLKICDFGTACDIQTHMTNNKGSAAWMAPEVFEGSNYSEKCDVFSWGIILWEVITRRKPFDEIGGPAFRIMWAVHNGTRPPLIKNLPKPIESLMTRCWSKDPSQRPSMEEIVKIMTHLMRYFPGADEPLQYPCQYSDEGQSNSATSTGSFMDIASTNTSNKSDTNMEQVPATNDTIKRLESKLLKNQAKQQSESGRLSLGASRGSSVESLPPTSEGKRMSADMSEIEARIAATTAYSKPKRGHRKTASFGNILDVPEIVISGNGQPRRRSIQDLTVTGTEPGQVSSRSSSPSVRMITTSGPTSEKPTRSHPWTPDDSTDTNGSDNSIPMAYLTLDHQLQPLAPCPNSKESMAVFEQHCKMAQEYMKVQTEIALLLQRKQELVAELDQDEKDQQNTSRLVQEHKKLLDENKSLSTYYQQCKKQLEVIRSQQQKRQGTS
Conditions: at 10 µM.

For test [2], the target named is T2, Serine/threonine-protein kinase TAO1 (Homo sapiens) (UniProt Q7L7X3).
T2 sequence (whole entry): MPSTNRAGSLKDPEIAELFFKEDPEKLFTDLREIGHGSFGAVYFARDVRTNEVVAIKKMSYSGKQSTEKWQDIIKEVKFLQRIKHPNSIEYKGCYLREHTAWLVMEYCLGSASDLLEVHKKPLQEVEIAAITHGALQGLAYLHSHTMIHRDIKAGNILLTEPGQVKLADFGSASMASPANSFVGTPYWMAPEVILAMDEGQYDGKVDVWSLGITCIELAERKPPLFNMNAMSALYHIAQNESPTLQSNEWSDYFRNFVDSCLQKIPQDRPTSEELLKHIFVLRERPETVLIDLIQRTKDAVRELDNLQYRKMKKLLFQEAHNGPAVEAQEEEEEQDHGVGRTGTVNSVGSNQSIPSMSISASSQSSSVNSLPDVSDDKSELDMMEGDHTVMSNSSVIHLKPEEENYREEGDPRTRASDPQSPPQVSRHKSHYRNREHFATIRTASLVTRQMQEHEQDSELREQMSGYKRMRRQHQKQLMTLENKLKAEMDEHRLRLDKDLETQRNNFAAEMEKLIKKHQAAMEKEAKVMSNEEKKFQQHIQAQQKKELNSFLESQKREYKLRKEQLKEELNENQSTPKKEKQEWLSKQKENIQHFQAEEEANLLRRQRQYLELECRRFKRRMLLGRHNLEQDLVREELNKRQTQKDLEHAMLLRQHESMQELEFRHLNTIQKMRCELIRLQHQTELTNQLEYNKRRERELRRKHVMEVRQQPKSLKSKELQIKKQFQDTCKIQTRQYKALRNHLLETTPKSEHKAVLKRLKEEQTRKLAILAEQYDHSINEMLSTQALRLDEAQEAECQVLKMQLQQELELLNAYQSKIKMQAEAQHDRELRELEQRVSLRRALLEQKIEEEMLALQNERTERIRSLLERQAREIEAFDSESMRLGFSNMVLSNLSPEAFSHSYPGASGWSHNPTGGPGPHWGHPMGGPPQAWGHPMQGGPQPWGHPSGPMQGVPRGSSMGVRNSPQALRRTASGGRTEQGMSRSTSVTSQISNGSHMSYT
As to conditions: at 10 µM.

For test [3], the target named is T3, Serine/threonine-protein kinase TAO2 (Homo sapiens) (UniProt Q9UL54).
T3 sequence (whole entry): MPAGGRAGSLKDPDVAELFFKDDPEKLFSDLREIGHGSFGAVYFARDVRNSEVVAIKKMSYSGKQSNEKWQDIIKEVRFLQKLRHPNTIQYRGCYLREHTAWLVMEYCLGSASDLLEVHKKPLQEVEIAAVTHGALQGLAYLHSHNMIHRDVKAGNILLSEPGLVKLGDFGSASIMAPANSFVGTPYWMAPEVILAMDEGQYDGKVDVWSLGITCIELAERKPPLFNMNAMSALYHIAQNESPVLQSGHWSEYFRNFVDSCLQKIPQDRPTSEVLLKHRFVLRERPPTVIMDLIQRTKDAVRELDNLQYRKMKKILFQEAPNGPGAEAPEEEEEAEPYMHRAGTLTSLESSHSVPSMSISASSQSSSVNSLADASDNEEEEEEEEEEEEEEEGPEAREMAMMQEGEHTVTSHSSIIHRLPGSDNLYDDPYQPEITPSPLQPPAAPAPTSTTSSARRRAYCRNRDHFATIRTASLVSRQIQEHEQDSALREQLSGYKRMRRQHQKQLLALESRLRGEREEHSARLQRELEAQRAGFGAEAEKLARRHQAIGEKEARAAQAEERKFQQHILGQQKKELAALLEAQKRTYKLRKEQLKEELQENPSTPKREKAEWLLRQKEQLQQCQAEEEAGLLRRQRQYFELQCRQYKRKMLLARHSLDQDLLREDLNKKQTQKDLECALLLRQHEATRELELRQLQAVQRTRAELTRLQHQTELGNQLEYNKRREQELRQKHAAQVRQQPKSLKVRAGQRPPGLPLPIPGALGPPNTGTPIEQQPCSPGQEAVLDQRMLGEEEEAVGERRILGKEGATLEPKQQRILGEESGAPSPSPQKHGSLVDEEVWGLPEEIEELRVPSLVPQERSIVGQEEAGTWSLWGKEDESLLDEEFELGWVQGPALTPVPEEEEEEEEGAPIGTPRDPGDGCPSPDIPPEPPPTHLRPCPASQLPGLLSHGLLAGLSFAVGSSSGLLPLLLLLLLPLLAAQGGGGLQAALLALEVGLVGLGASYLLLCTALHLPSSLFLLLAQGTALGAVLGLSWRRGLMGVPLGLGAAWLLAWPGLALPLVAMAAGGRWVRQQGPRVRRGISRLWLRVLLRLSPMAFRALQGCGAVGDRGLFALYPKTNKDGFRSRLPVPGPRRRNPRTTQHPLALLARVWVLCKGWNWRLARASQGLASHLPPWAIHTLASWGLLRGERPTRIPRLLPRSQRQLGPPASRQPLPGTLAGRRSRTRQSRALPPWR
As to conditions: at 10 µM.

Test [4] deals with T4, Serine/threonine-protein kinase TAO3 (Homo sapiens) (UniProt Q9H2K8).
T4 sequence (whole entry): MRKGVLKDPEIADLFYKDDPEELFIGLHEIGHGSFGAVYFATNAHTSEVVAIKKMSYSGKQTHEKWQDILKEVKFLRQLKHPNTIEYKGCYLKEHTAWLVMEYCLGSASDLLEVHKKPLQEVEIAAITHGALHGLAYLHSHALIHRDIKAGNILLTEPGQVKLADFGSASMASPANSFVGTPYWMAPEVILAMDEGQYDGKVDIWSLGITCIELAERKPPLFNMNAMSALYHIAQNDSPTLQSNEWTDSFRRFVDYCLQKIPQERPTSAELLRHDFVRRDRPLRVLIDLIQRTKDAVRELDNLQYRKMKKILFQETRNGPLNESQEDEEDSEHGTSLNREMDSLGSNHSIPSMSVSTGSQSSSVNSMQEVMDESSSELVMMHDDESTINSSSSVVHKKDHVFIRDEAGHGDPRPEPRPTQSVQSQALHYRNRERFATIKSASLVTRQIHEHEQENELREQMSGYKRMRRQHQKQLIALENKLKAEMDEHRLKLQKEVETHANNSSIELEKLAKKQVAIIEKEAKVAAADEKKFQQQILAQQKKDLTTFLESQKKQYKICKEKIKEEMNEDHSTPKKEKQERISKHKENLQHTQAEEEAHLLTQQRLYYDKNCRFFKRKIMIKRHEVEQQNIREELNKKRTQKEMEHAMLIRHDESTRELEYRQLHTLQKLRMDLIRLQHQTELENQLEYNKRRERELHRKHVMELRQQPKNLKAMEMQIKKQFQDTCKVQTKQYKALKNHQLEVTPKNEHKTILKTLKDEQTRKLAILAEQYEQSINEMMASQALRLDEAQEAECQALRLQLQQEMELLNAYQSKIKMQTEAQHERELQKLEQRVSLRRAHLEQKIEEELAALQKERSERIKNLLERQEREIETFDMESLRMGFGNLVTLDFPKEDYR
Conditions: at 10 µM.

The target in test [5] is T5, Serine/threonine-protein kinase TBK1 (Homo sapiens) (UniProt Q9UHD2).
T5 sequence (whole entry): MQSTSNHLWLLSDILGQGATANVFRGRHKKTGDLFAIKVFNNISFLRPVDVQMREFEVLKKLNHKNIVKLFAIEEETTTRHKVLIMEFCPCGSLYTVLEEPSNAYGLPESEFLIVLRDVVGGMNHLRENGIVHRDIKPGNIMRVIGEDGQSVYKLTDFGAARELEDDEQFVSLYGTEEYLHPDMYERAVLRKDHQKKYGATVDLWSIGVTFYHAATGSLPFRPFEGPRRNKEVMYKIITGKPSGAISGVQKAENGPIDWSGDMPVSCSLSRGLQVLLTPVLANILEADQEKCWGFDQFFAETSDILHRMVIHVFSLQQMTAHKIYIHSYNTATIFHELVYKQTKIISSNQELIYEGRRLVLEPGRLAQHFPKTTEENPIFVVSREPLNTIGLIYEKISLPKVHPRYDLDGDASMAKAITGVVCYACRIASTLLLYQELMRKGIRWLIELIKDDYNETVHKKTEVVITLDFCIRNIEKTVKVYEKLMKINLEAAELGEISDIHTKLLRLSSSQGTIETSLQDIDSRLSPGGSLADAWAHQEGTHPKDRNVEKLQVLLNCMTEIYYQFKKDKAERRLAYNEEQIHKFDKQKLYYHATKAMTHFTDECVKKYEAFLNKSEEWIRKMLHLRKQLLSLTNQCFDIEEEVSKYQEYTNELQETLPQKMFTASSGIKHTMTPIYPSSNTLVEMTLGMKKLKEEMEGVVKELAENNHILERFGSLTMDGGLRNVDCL
As to conditions: at 1 µM.

Test [6] has as its target T5, Serine/threonine-protein kinase TBK1 (Homo sapiens). As to conditions: at 10 µM.
For test [7], the target named is Insulin-like growth factor 1 receptor (Homo sapiens) (UniProt P08069). As to conditions: at 10 µM.
Sequence of Insulin-like growth factor 1 receptor (Homo sapiens) (P08069 31-736 limits assumed): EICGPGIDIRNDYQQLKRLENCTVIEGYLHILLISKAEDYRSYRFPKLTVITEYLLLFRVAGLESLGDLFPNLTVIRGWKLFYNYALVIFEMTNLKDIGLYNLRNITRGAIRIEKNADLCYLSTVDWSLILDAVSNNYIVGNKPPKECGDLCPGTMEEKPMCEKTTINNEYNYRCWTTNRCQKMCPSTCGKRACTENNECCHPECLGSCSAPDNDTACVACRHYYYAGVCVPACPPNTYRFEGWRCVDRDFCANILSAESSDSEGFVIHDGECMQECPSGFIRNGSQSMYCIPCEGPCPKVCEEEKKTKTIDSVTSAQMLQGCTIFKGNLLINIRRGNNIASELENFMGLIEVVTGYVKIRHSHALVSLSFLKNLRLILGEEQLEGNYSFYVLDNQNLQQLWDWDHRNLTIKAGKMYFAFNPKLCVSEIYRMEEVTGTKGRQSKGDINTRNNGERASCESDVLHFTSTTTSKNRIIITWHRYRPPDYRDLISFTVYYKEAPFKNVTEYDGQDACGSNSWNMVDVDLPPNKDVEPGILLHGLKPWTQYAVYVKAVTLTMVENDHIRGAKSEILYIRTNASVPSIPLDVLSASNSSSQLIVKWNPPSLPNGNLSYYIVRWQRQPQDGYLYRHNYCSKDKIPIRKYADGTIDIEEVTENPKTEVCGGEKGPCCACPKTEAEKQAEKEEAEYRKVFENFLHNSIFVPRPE
Sequence of Insulin-like growth factor 1 receptor (Homo sapiens) (P08069 741-1367 limits assumed): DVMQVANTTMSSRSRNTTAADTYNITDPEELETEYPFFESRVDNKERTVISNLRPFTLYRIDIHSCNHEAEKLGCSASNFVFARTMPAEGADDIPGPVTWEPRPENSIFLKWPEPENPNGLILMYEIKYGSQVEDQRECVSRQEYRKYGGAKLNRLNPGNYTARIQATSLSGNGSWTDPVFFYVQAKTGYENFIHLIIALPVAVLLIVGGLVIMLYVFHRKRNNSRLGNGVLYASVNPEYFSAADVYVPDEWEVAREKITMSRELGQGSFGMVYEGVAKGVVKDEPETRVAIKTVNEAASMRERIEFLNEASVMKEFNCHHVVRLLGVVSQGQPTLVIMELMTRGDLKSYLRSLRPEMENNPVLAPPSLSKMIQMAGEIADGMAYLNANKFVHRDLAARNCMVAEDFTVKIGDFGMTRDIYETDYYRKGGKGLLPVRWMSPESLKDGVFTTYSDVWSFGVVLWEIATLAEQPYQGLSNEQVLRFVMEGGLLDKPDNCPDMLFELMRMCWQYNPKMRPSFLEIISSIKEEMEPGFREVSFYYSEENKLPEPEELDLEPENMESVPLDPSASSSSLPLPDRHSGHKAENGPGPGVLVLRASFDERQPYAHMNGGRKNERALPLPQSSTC
Test [8] concerns the target T6, Inhibitor of nuclear factor kappa-B kinase subunit beta (Homo sapiens) (UniProt O14920).
T6 sequence (whole entry): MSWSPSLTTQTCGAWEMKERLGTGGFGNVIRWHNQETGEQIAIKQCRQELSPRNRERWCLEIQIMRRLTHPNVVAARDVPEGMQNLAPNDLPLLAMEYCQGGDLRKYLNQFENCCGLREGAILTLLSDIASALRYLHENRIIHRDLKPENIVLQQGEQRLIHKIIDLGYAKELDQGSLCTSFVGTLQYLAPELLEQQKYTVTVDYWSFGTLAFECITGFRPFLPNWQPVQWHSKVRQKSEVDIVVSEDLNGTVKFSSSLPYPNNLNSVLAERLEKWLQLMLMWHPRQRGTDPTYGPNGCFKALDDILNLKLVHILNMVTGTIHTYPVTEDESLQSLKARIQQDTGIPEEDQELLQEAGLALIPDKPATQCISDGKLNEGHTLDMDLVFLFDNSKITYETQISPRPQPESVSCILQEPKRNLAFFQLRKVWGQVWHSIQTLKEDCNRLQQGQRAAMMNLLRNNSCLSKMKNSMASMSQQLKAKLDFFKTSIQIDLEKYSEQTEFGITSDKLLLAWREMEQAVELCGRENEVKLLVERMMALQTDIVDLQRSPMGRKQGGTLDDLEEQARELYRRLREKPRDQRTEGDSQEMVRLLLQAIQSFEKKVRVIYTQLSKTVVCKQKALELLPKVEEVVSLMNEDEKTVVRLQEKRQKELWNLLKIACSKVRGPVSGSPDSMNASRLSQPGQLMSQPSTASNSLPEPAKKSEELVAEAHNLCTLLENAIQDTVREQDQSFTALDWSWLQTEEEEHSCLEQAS
Conditions: at 10 µM.

Test [9] deals with Insulin receptor (Homo sapiens) (UniProt P06213). Conditions: at 1 µM.
Sequence of Insulin receptor (Homo sapiens) (P06213 28-758 limits assumed): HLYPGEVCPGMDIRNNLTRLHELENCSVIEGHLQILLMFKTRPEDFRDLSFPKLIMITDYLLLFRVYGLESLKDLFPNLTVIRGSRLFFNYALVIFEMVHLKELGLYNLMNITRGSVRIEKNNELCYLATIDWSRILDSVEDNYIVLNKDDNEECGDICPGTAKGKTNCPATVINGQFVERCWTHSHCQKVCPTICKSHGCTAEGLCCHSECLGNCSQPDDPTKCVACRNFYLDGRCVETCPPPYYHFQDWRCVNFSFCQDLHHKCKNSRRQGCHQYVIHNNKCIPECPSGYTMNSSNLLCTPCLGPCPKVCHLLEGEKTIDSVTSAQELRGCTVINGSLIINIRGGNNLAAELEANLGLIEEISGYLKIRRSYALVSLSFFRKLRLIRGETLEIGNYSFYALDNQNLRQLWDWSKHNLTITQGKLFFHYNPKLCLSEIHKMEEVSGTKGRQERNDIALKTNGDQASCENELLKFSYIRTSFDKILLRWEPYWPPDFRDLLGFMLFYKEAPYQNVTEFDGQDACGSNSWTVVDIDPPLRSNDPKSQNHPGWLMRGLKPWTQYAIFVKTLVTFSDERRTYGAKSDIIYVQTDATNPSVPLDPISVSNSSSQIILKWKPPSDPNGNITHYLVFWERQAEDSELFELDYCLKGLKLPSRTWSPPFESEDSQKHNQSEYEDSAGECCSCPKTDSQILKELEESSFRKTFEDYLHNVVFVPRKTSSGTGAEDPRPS
Sequence of Insulin receptor (Homo sapiens) (P06213 763-1382 limits assumed): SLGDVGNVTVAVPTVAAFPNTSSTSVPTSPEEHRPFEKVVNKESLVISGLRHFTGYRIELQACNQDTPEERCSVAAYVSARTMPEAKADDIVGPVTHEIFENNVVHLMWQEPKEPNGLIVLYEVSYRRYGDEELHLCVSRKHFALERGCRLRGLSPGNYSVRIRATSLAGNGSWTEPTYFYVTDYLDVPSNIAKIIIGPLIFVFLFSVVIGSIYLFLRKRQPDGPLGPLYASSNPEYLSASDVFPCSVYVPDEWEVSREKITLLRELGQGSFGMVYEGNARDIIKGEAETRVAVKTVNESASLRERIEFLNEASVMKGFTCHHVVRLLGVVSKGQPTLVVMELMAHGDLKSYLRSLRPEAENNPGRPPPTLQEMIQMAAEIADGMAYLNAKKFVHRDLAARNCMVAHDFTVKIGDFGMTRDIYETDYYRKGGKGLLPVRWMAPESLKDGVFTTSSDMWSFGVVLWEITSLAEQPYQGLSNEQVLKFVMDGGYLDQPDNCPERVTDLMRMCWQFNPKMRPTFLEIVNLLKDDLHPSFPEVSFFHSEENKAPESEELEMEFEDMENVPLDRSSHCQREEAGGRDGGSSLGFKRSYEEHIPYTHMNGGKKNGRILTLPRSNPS

For `N#Cc1c(NC(=O)c2cccc3ccccc23)sc2c1CCCC2`, the residual activity turned out to be 93% in test [1]; 93% in test [2]; 99% in test [3]; 88% in test [4]; 67% in [5]; 73% in test [6]. The residual activity in test [7] was 124%; in test [8], 100%; in test [9], 137%.

The values above are taken from ChEMBL document CHEMBL2218924, “A broad activity screen in support of a chemogenomic map for kinase signalling research and drug discovery” (Biochem J, 2013).
